# Data reported in PubChem BioAssay (EPA / NIEHS).
# Inconclusive results are not listed. Calls of active or inactive are those of the source. How the source made its calls, unless noted: active means hit-call score of the fitted dose curve at least 0.9, where 1 is the maximum; inactive means score below 0.9.
# Assays:
# SRD5A2 (gene 6716) = experiment: CCTE_Deisenroth_5AR_NBTE_ratio: CCTE's 5alpha-reductase NanoBRET Target Engagement Assay - Ratio, Deisenroth Lab (AID 2284322); conditions: actives raise or lower the signal
# Procedure, shortened: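 HEK293T cells transiently expressing an SRD5A2-NanoLuc fusion (20 h post-transfection) were exposed to test chemical (10 nM - 29.9 uM, 8 points) for 3 h, then testosterone tracer for a further 2 h. Acceptor/donor BRET ratio was fitted bidirectionally against DMSO baseline.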
# [1] = CCTE_Mundy_HCI_iCellGluta_NOG_NeuronCount: CCTE's Neurite Outgrowth Assay in iCellGluta cells for Neuron Count, Mundy Lab (AID 2284340; active means hit-call score of the fitted dose curve at least 0.9, where 1 is the maximum;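 further: cells fixed about 48 h after compound addition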)
# Procedure, shortened: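 Neuron count read by automated high-content imaging of Hoechst 33342 and betaIII-tubulin/Alexa Fluor-488 labelling in human iPSC glutamatergic neurons. Activity fitted relative to DMSO.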
# [2] = CCTE_Mundy_HCI_iCellGluta_NOG_NeuriteCount: CCTE's Neurite Outgrowth Assay in iCellGluta cells for Neurite Count, Mundy Lab (AID 2284342; active means hit-call score of the fitted dose curve at least 0.9, where 1 is the maximum;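 further: chemical exposure about 48 hours starting 2 hours after plating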)
# [3] = TAMU_PeakParms_SingleDonor1434_Asystole: Texas A&M University (TAMU) 1.5-hr Human Induced Pluripotent Stem Cell (iPSC)-derived Cardiomyocytes Calcium (Ca+2) Flux Assay for Cardiotoxicity: Asystole (quiescence of beating) (AID 2284328; active means hit-call score of the fitted dose curve at least 0.9, where 1 is the maximum)
# Procedure, shortened: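 Donor 1434 iPSC-cardiomyocytes exposed 90 min at 37C, 5% CO2, to 0.2, 1, 10 and 100 uM in 0.5% DMSO. Ca2+ dye fluorescence gave average peak frequency; POD is EC95, a 95% beat-rate drop versus controls.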
# [4] = VALA_TUBIPS_Antagonist_CellCount: Viability Assessment in the VALA Sciences human iPS-derived Endothelial Tubule Formation (TUBIPS) Antagonism Assay (AID 2284335; active means hit-call score of the fitted dose curve at least 0.9, where 1 is the maximum)
# [5] = VALA_MIGHUV1_ScratchOnly_WoundArea: VALA Sciences human Umbilical Vein Endothelial Cell Migration (MIGHUV) Assay, Area of Scratch Wound Inhibited Recovery (AID 2284336; active means hit-call score of the fitted dose curve at least 0.9, where 1 is the maximum)
# Procedure, shortened: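 Wound area remaining after 24 h recovery imaged by Hoechst nuclear fluorescence in scratched HUVEC cultures, chemicals added within 30 min of scratching across a 6-point series. Gain of signal fitted against 0.1% DMSO; cytochalasin D positive control.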
# [6] = VALA_TUBHUV_Agonist_TubuleLength: VALA Sciences human Umbilical Vein Endothelial Tubule Formation (TUBHUV) Agonism Assay (AID 2284337; active means hit-call score of the fitted dose curve at least 0.9, where 1 is the maximum)
# Procedure, shortened: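 Tubule length quantified by CD31 immunofluorescence imaging after fixation. HUVEC-HDF co-cultures (1:3) pre-grown 3 days with 10 ng/ml VEGF, then dosed 3 days in VEGF medium; 0.1 % DMSO vehicle baseline.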
# [7] = VALA_TUBIPS_Agonist_CellCount: Viability Assessment in the VALA Sciences human iPS-derived Endothelial Tubule Formation (TUBIPS) Agonism Assay (AID 2284338; active means hit-call score of the fitted dose curve at least 0.9, where 1 is the maximum)
# [8] = Tanguay_ZF_120hpf_MO24: Oregon State University Tanguay Lab 24 Hour Post-fertilization zebrafish Assay for Mortality (AID 2284389)
# Procedure, shortened: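 Embryo death at 24 hpf was recorded as present or absent in Tropical 5D zebrafish, dechorionated at 4 hpf and dosed statically from 6 hpf (28C, 0.64% DMSO); 5 uM trimethyltin chloride served as positive control.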
# [9] = Tanguay_ZF_120hpf_DP24: Oregon State University Tanguay Lab 24 Hour Post-fertilization zebrafish Assay for Delayed Development (AID 2284390)
# Procedure, shortened: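 Scored at 24 hpf as a binary present/absent call of delayed development by brightfield, with dead embryos not assessed. Embryos (5D wild type, chorion removed with pronase at 4 hpf) dosed statically from 6 hpf at 28 C in 0.64% DMSO.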
# [10] = Tanguay_ZF_120hpf_CRAN: Oregon State University Tanguay Lab 120 Hour Post-fertilization zebrafish Assay for Craniofacial Malformation (AID 2284397)
# Procedure, shortened: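 Scoring of craniofacial malformation as a binary endpoint was done at 120 hpf by brightfield microscopy and was not done in dead embryos. Exposure was static, starting at 6 hpf, in dechorionated wild-type embryos held singly at 28C with 0.64% DMSO final.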
# [11] = Tanguay_ZF_120hpf_AXIS: Oregon State University Tanguay Lab 120 Hour Post-fertilization zebrafish Assay for Axial Malformation (AID 2284398)
# Procedure, shortened: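 Scoring was binary (present or absent) for body-axis defects, judged by brightfield imaging at 120 hpf in surviving larvae. Exposure was static at 28C from 6 hpf in chorion-free 5D wild-type embryos, with 0.64% DMSO vehicle.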
# [12] = Tanguay_ZF_120hpf_EDEM: Oregon State University Tanguay Lab 120 Hour Post-fertilization zebrafish Assay for Edema Malformation (AID 2284400)
# Procedure, shortened: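 Edema recorded as a binary endpoint under brightfield at 120 hpf, excluding embryos that died. Exposure was static, sealed, 28C, from 6 hpf in dechorionated wild-type larvae, final DMSO 0.64%, DMSO as baseline.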
# [13] = Tanguay_ZF_120hpf_MUSC: Oregon State University Tanguay Lab 120 Hour Post-fertilization zebrafish Assay for Muscle Malformation (AID 2284401)
# Procedure, shortened: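 Scored as a binary brightfield endpoint at 120 hpf, fitted versus DMSO. Single dechorionated wild-type (Tropical 5D) zebrafish embryos per well, statically exposed at 28C from 6 hpf onward with final DMSO 0.64%.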
# [14] = Tanguay_ZF_120hpf_BRN: Oregon State University Tanguay Lab 120 Hour Post-fertilization zebrafish Assay for Brain Region Malformation (AID 2284402)
# Procedure, shortened: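 Binary brightfield scoring of brain malformation at 120 hpf in 5D wild-type larvae, chorion removed with pronase at 4 hpf. Static exposure began at 6 hpf, 28C, sealed plates, DMSO 0.64% (vol/vol) as vehicle baseline.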
# [15] = CCTE_Deisenroth_H295R-HTRF_384WELL_ESTRADIOL: CCTE's H295R-HTRF Assay Evaluation of Estradiol Concentration, Deisenroth Lab (AID 2284361); conditions: actives raise or lower the signal
# Procedure, shortened: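 Estradiol secreted into medium by H295R adrenocortical cells, quantified by HTRF after 48 h dosing over a nine-point 0.001 - 100 uM final range; gain or loss versus DMSO. Parallel ATP-luminescence viability readout; n=5 experiments.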
# [16] = CCTE_Deisenroth_H295R-HTRF_384WELL_TESTOSTERONE: CCTE's H295R-HTRF Assay Evaluation of Testosterone Concentration, Deisenroth Lab (AID 2284373); conditions: actives raise or lower the signal
# Procedure, shortened: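 Testosterone secreted into medium was quantified by direct HTRF immunoassay after a 48 h treatment of H295R adrenocortical cells (nine concentrations, 0.001–100 uM final). Gain or loss fitted relative to DMSO; CellTiter-Glo viability read on same plates.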
# [17] = CCTE_Deisenroth_H295R-HTRF_384WELL_CTOX: Cytotoxicity Assessment in CCTE's H295R-HTRF Assay, Deisenroth Lab (AID 2284380; active means hit-call score of the fitted dose curve at least 0.9, where 1 is the maximum)
# Procedure, shortened: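 Luminescent ATP viability readout (CellTiter-Glo 2.0), multiplexed on plates used for hormone sampling, after 48 h chemical exposure. Human H295R cells; final concentrations 0.001–100 uM in nine steps, technical triplicates, five experiments; DMSO baseline.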
# [18] = IUF_NPC1_cytotoxicity_72hr: Cytotoxicity Assessment at 72 hours in the Leibniz Research Institute for Environmental Medicine (IUF) Neural Progenitor Cell Proliferation Assay (NPC1) (AID 2284332; active means hit-call score of the fitted dose curve at least 0.9, where 1 is the maximum;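 further: rising LDH signal means more cytotoxicity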)
# Procedure, shortened: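 Cytotoxicity by LDH membrane-integrity assay on medium supernatants, fluorescence via resazurin reduction, after 3-day single exposure of primary hNPC spheres at 37C, pH 7.2-7.6 with growth factors. Fitted upward against baseline.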
# [19] = Tanguay_ZF_120hpf_MORT: Oregon State University Tanguay Lab 120 Hour Post-fertilization zebrafish Assay for Mortality (AID 2284399)
# Procedure, shortened: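 Mortality, recorded present/absent via brightfield imaging at 24 and 120 hpf, in 5D zebrafish embryos exposed statically from 6 hpf after pronase chorion removal. Exposure at 28C, 0.64% DMSO vehicle, DMSO baseline.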
compound,measurement,setting,value
C=C(C)C(=O)[O][Sn]([CH2]CCC)([CH2]CCC)[CH2]CCC,AC50,SRD5A2 (gene 6716),4.42 µM (active)
same,AC50,[1],0.202 µM (active)
same,AC50,[2],0.188 µM (active)
Oc1cccc2cccnc12,outcome,[3],inactive
O=C(OC1CCCCC1)c1ccccc1C(=O)OC1CCCCC1,outcome,SRD5A2 (gene 6716),inactive
CC(C)(C)c1cc(O)ccc1O,outcome,[3],inactive
same,outcome,[4],inactive
same,outcome,[5],inactive
same,AC50,[6],56 µM (active)
same,AC50,[7],50 µM (active)
O=C(O)C(F)(F)C(F)(F)C(F)(F)C(F)(F)C(F)(F)C(F)(F)C(F)(F)C(F)(F)C(F)(F)C(F)(F)F,outcome,SRD5A2 (gene 6716),inactive
same,outcome,[8],inactive
same,outcome,[9],inactive
same,outcome,[10],inactive
same,outcome,[11],inactive
same,outcome,[12],inactive
same,outcome,[13],inactive
same,outcome,[14],inactive
CCC1(c2ccc(N)cc2)CCC(=O)NC1=O (stereo not drawn),outcome,SRD5A2 (gene 6716),inactive
same,outcome,[15],inactive
same,outcome,[16],inactive
same,outcome,[17],inactive
N#CN=C(N)N,outcome,SRD5A2 (gene 6716),inactive
O=C1C2(Cl)C3(Cl)C4(Cl)C(Cl)(Cl)C5(Cl)C3(Cl)C1(Cl)C5(Cl)C24Cl (stereo not drawn),AC50,[1],17.9 µM (active)
same,AC50,[2],21.6 µM (active)
CCOP(=S)(OCC)Oc1nc(Cl)c(Cl)cc1Cl,outcome,SRD5A2 (gene 6716),inactive
same,outcome,[3],inactive
same,outcome,[18],inactive
O=C(Nc1ccc2[nH]ccc2c1)c1cc2cc(F)ccc2n1Cc1cccc(F)c1,AC50,SRD5A2 (gene 6716),3.93 µM (active)
CCN1CCC2(CC1)COc1cc3c(cc12)N(C(=O)c1ccc(-c2ccc(-c4nnc(C)o4)cc2C)cc1)CC3,AC50,SRD5A2 (gene 6716),5.8 µM (active)
C[C@@H]1C[C@@H]([C@H](O)CC2CC(=O)NC(=O)C2)C(=O)[C@@H](C)C1,AC50,SRD5A2 (gene 6716),0.0871 µM (active)
O=C(O)C(F)(F)C(F)(F)C(F)(F)C(F)(F)C(F)(F)C(F)(F)F,outcome,[1],inactive
same,outcome,[8],inactive
same,outcome,[9],inactive
same,outcome,[10],inactive
same,outcome,[11],inactive
same,outcome,[19],inactive
same,outcome,[12],inactive
same,outcome,[13],inactive
same,outcome,[14],inactive
CCC[CH2][Sn]([CH2]CCC)([CH2]CCC)[O]C(=O)c1ccccc1,AC50,SRD5A2 (gene 6716),10 µM (active)
COP(=O)(OC)O/C(=C\Cl)c1cc(Cl)c(Cl)cc1Cl,AC50,[18],75.5 µM (active)
same,AC50,[1],51.5 µM (active)
same,AC50,[2],51.5 µM (active)
O=C1C(Cl)=C(Cl)C(=O)c2ccccc21,outcome,SRD5A2 (gene 6716),inactive
ClC(Cl)=C(Cl)C(Cl)=C(Cl)Cl,outcome,[3],inactive
C[C@H]1CCCC(=O)CCC/C=C/c2cc(O)cc(O)c2C(=O)O1,outcome,SRD5A2 (gene 6716),inactive
CC(C)(c1ccc(OCC2CO2)cc1)c1ccc(OCC2CO2)cc1 (stereo not drawn),outcome,SRD5A2 (gene 6716),inactive
ClCC(Cl)CCl,outcome,[4],inactive
same,outcome,[5],inactive
same,outcome,[6],inactive
same,outcome,[7],inactive
Fc1ccc(C2(Cn3cncn3)OC2c2ccccc2Cl)cc1 (stereo not drawn),AC50,[15],1.14 µM (active)
same,AC50,[16],1.23 µM (active)
same,outcome,[17],inactive
c1cc[c]([Hg][c]2ccccc2)cc1,outcome,SRD5A2 (gene 6716),inactive
CC(=O)[O][Hg][c]1ccccc1,AC50,SRD5A2 (gene 6716),50 µM (active)
O=[N+]([O-])c1ccc(O)c([N+](=O)[O-])c1,AC50,SRD5A2 (gene 6716),64.9 µM (active)
